# Compound activity deposited in PubChem BioAssay by National Center for Advancing Translational Sciences (NCATS).
# TRHR ag – activates the human TRH receptor | P34981 | TRHR cells, calcium flux fluo-8, FDSS agonist mode | activation, % at 2 µM | 360,000 tested, 0.18% active | AID 493084; also: 0% is about no effect
# Target sequence (P34981 whole entry, looked up): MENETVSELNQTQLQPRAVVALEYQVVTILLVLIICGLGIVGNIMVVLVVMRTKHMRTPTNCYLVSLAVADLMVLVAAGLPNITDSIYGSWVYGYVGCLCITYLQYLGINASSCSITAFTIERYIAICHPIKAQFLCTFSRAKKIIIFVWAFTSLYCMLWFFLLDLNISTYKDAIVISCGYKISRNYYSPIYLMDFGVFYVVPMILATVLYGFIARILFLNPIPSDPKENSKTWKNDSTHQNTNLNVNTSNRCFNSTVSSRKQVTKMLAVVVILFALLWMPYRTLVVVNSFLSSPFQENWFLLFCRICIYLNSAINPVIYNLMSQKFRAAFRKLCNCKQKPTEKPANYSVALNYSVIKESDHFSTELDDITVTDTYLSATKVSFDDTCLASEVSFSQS
#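 Read-out: compound-evoked intracellular calcium rise in TRHR cells, fluo-8 dye, kinetic FDSS fluorescence at 1 s/cycle following a 10-cycle baseline. Cells cultured overnight before dye loading (30 min–1.5 h, RT).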
# Epigenetic derep – regulators of epigenetic silencing causing reporter derepression in mouse cells | murine LDR cells, GFP reporter derepression, 30 h | Potency, µM (highest dose often 53.9 µM), for the others: top-dose GFP activation, actives largely listed as activators | 280,000 tested, 0.2% active | AID 1865; active = well fitted activation curve with a large enough effect; also: potency is read from the fitted curve at half-maximal effect; % of control where 0% means no effect; nearly all actives have a fitted effect of over 60% in size
#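 Reporter derepression read as number of fluorescent GFP-positive objects, 20-120 um in size, counted by laser-scanning cytometer. Mouse LDR line with an epigenetically silenced CMV-GFP locus; compound incubation 30 h, 37 C.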
# D1 agonist – activates the human D1 dopamine receptor; P21728; HEK293 T-REx D1 cells, calcium flux, agonist mode; activation, % at 2 µM; 360,000 tested, 1% active; AID 504660; also: 0% is about no effect
#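 Inducible HEK293 T-REx D1 cells, force-coupled to calcium signalling, were plated at 4000 cells/well with tetracycline and held overnight at 30 C. After no-wash calcium dye loading, compound-evoked calcium rise over 180 s flagged agonists.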
# D1 antagonist – human D1 dopamine receptor antagonism. 360,000 tested, 3.2% active. AID 504652. HEK293 TREx D1 cells, calcium flux, dopamine EC80; hits give low values. P21728. activity change, negative = inhibition, % at 10 µM; in the data active = activity change below about -30%; also: % is scaled to controls: 0 for no effect and ±100 for the full control effect
#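 Compound effects on dopamine-evoked calcium signalling were measured in tetracycline-induced HEK293 Trex D1 cells. Dopamine at EC80 followed a 180 s compound pre-read, and fluorescence was tracked kinetically for 180 s more.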
# TRHR enhancer – allosterically enhances the human TRH receptor; P34981; TRHR cells, fluo-8 calcium fluorescence, EC20 TRH enhancement; enhancement, % at 2 µM; 360,000 tested, 0.66% active; AID 493056; in the data active = enhancement above about 30%; also: 0% is about no effect
#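 Enhancer read-out: after compound pinning and an initial kinetic agonist-mode read, an EC20 of TRH (10 nM final) was injected and fluo-8 calcium signal (Ex 480/Em 530) followed at 1 s/cycle for 100 cycles in TRHR-expressing cells.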
# D1 PAM – human D1 dopamine receptor positive modulation; P21728; 360,000 tested, 0.036% active; HEK293 TREx D1 cells, calcium flux, dopamine EC20 potentiation; potentiation, % at 10 µM; in the data active = potentiation above about 30%; also: 0% is about no effect
# The depositor's hits bear a star; u = inconclusive; x = not tested or not shown; [ ] = dose if it differs, or a comment. In the library only some 4.6% were active in any assay of this set; here they are far more common. Rule as the data show it, unless noted: active = activation above about 30%; inactive = the rest.
SMILES,TRHR ag,Epigenetic derep,D1 agonist,D1 antagonist,TRHR enhancer,D1 PAM
CCN(CCN(C)C)C(=O)Cn1ncc2c([nH]c3ccc(C)cc32)c1=O,0,1%,1,0,5,1
COc1ccc(NC(=O)c2c(NC(=O)C(F)(F)F)sc3c2CCCCC3)cc1,5,-2%,59*,-36*,-6,-2
Cc1cc2c3c(cccc3n1)C(=O)c1ccccc1-2,x,-1%,x,x,x,x
CC1CC(C)(C)CC2(C1)NC(=O)N(CC(=O)Nc1cc([N+](=O)[O-])ccc1F)C2=O (centres undefined),1,x,1,-33*,2,-6
Cc1[nH]c2ccccc2c1C(=O)CN1C(=O)NC(C)(c2ccc(Cl)cc2Cl)C1=O (centres undefined),5,5%,37*,4,4,2
CC(=O)CN1C(=O)NC2(CCCc3ccccc32)C1=O (centres undefined),0,x,1,11,0,7
O=C(N/N=C/c1cc([N+](=O)[O-])ccc1Cl)c1cc(-c2ccccc2)nc2ccccc12,0,1%,1,-47*,-8,-8
O=C(Nc1ccc(S(=O)(=O)Nc2nccs2)cc1)c1cccc(N2C(=O)c3ccccc3C2=O)c1,2,-1%,7,1,0,1
Cc1ccc(C2C(C#N)=C(N)Oc3n[nH]c(C)c32)cc1 (centres undefined),0,-1%,1,8,2,-8
CCOc1cccc(/C=C(/C#N)c2nc3ccccc3[nH]2)c1OCC(=O)O,0,x,1,6,-1,1
Cc1nn(-c2ccc3nnc(C)n3n2)c(C)c1CCC(=O)Nc1ccc(OC(F)(F)F)cc1,-1,4%,0,-7,1,-2
COc1ccc(C(=O)NNC(=O)c2ccc(C(C)(C)C)cc2)cc1,0,0%,2,-15,2,1
COc1ccccc1CNC(=O)CCCn1c(=O)c2cccn2c2ccccc21,-1,13%,26,-36*,-8,-4
COc1ccccc1NC(=O)CN1CCOCC1,0,x,-3,9,-1,-6
Cc1ccc(N=C2NC(=O)/C(=C/C=C/c3ccco3)S2)cc1,0,-1%,2,-7,8,-5
COC(=O)[C@@H](NC(=O)c1ccc(OC2CCN(Cc3ccccn3)CC2)cc1)C(C)C,1,4%,4,1,-6,-1
Cc1ccc2nc3c(cc(C(=O)NCc4ccco4)c(=N)n3C3CCCC3)c(=O)n2c1,8,x,39*,9,-1,x
CCC(CC)C(=O)Nc1nnc(S(=O)(=O)N2CCCCCC2)s1,2,8%,7,0,-8,5
O=[N+]([O-])c1cn(-c2nc(-c3ccco3)cc(C(F)(F)F)n2)cn1,1,-5%,62*,x,-3,-1
CCOc1cc2c(cc1OCC)CN(C(=O)c1cccc(S(=O)(=O)N3CCCC3)c1)CC2,-2,x,0,-36*,3,1
CCc1cccc(NC(=O)CCS(=O)(=O)c2ccc3c(c2)NC(=O)CO3)c1,1,x,1,7,-1,0
COc1ccc(NC(=O)CN(Cc2ccccc2)S(=O)(=O)c2ccc(C)cc2)cc1Cl,2,-1%,6,-7,0,-1
CCOc1ccc(NC(=O)Cn2c(=O)n(Cc3ccc(C(=O)NCc4ccc(C)cc4)cc3)c(=O)c3ccccc32)cc1,1,u,2,4,-3,0
Cc1ccc(N2CCN(C(=O)c3nn(C)c4c3CSc3ccccc3-4)CC2C)cc1 (centres undefined),0,-2%,-1,6,0,0
CCC(=O)c1cc(-c2nc3ccccc3n2C)n(C)c1,0,2%,0,-12,4,-2
SMILES,TRHR ag,Epigenetic derep,D1 agonist,D1 antagonist,TRHR enhancer,D1 PAM
CCC(=O)NC(c1ccc(C)cc1)c1cc(Cl)c2cccnc2c1O (centres undefined),4,x,14,2,-9,3
Cc1ccc(C)c(Nc2nc(-c3cccnc3)cs2)c1,3,x,2,-39*,4,-7
On1onc2c3cc(-c4ccccc4)nc3ccc21,0,16µM*,6,-26,-15,-11
O=c1cc(CO)occ1O,x,2%,x,x,x,x
Cc1ccccc1Nc1nnc(SCc2cc(=O)n3ccsc3n2)s1,0,-3%,5,-54*,8,8
COc1cccc(NC(=O)CCSc2ccc(C)cc2)c1,0,0%,-1,-2,1,0
COc1ccc(NC(=O)CCCn2c(=O)c3sccc3n(Cc3ccccc3)c2=O)cc1,0,-1%,8,-34*,-6,-13
COC(=O)c1cn(NC(=O)/C=C/c2cccc(OC)c2OC)c(=O)c2ccccc12,0,2%,1,1,-2,-7
N#C/C(=C\c1ccc(N2CCOCC2)o1)c1nc2ccccc2[nH]1,0,13µM*,64*,-20,3,-2
CC1Sc2ccc(C(=O)O)cc2NC1=O (centres undefined),-1,2%,5,-4,16,-6
COc1ccccc1OCC(=O)N(Cc1ccco1)Cc1ccccc1F,-1,-1%,0,-17,-3,4
Cc1cc(C)n(-c2ccc(C(=O)OCC(=O)NC(c3ccccc3)c3ccccc3)cc2)n1,3,0%,31*,-12,-4,-6
COc1cc(NC(=O)NC(C)c2c(-n3cccc3)sc3c2CCN(C)C3)cc(OC)c1 (centres undefined),2,-1%,15,-6,-11,-2
Cc1occc1-c1nnc(SCC(=O)Nc2ccccn2)o1,0,0%,9,3,39*,1
COc1ccccc1NC(=O)C1CCN(S(=O)(=O)c2ccc3c(c2)oc(=O)n3C)CC1,-1,0%,-2,-6,-5,-2
CCN(CC)c1ccc2cc(-c3nc(-c4ccc(Cl)cc4Cl)cs3)c(=O)oc2c1,22,2.8µM*,119*,22,0,-2
Cc1nc(NC2CCCCC2)c2nc(-c3ccccc3)n(CCCN3CCOCC3)c2n1,x,-1%,x,x,x,x
COC(=O)c1c(C)oc2ccc(N(C(=O)c3ccncc3)S(=O)(=O)c3ccc(OC)cc3)cc12,0,4%,0,-48*,-4,-4
O=C(CCS(=O)(=O)c1cc2c(cc1Cl)NC(=O)CO2)NCc1ccc(F)cc1,0,x,1,-35*,-4,-6
CCCCCOC(=O)c1ccc(Nc2nc(C(=O)OCC)nc3ccccc23)cc1,0,-2%,-1,4,-1,0
COc1cccc(NC(=O)c2oc3ccccc3c2NC(=O)c2ccc(OC(C)C)cc2)c1,1,3%,50*,-16,-5,-1
CC1CCN(CC(O)CN2c3ccccc3Sc3ccccc32)CC1 (centres undefined),1,x,33*,-89*,15,-9
